Assay results reported in PubChem BioAssay (NCATS).
Where “and” joins values, the source holds several entries; their conditions need not be identical. Equal values may be shown once. Inconclusive results are not listed. Calls of active or inactive are those of the source. Unless noted, calls come from the whole dose curve; as a rule, active = well fitted curve in the direction sought with a large enough effect; inconclusive = small, poorly fitted or top-dose-only effect, or another doubt; inactive = no such curve, though single readings can be large; an effect the other way counts as inactive or inconclusive.

Key:
[1] = Cell Viability - BJ (AID 421; calls by dose curve;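 note: potency is the fitted concentration of half-maximal effect; cells exposed to compound for 40 hours at 37 °C before readout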); details: BJ fibroblast viability, qHTS
Outline: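 Cytotoxicity in human BJ foreskin fibroblasts is scored as loss of cellular ATP after a 40-hour exposure, measured by luciferase luminescence. Controls are DMSO and 100 uM tamoxifen.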

[2] = Cell Viability - Jurkat (AID 426;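 active = dose-dependent loss of cell ATP signal giving a full or clear fitted curve, ranked by lower potency value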; note: potency is the fitted concentration of half-maximal effect); details: qHTS
Outline: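 Jurkat (Clone E6-1) cells, 5000/well in complete medium, exposed to compounds for 40 hr at 37C; intracellular ATP measured by CellTiter-Glo luminescence after 20 min at room temperature. AC50 from Hill fits.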

[3] = Cell Viability - Hek293 (AID 427;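 active = compounds whose dose-response curve shows a full or clear partial loss of cell viability, called from curve shape rather than a numeric limit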;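 note: potency is the fitted concentration of half-maximal effect; cells exposed to compound for 40 hours at 37 °C before reading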); details: qHTS
Outline: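 qHTS, human embryonic kidney (adenovirus-transformed) cells; 40 hr cpd, 37 °C; CellTiter-Glo ATP luminescence. Norm: DMSO = 0, 100 uM tamoxifen = 100% inhibition. Hill-fit AC50.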

[4] = Cell Viability - HepG2 (AID 433; calls by dose curve;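 note: potency is the fitted concentration of half-maximal effect; potency for ATP loss meaning cytotoxicity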); details: qHTS
Outline: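 HepG2 cells, 1500 per well, treated 40 hr at 37 °C in complete medium; viability from intracellular ATP by CellTiter-Glo luminescence. Normalized to DMSO and 100 uM tamoxifen; AC50 from Hill fit of qHTS concentration-response.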

[5] = Cell Viability - MRC5 (AID 434; calls by dose curve;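 note: potency is the fitted concentration of half-maximal effect; potency reflects cytotoxicity seen as loss of intracellular ATP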); details: MRC5 lung fibroblast viability, qHTS
Outline: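 MRC5 normal human lung fibroblasts (1500/well) were treated with compounds for 40 hr at 37 °C in complete medium, and viable cells were measured as intracellular ATP by CellTiter-Glo luminescence. AC50 came from Hill fits, normalized to DMSO and 100 uM tamoxifen.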

[6] = Cell Viability - SK-N-SH (AID 435; calls by dose curve;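 note: potency is the fitted concentration of half-maximal effect; compound exposure lasted 40 h at 37 °C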); details: SK-N-SH neuroblastoma cell viability qHTS
Outline: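 SK-N-SH neuroblastoma cells (1500/well) treated 40 h at 37 °C in complete medium; viability read as cellular ATP by CellTiter-Glo luminescence. Normalized to DMSO and 100 uM tamoxifen; AC50 from Hill fits of qHTS concentration-response.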

[7] = Cell Viability - HUV-EC-C (AID 542); details: HUV-EC-C endothelial cell viability, qHTS; series mostly up to 92.2 µM; note: % is set by controls: 0 for no effect and ±100 for the full control effect; nearly all actives have a fitted effect of over 35% in size
Outline: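 HUV-EC-C human vascular endothelial cells, 1000/well, exposed to compound for 40 hr at 37 °C in complete medium. Intracellular ATP was read by CellTiter-Glo luminescence. AC50 came from Hill-equation fits of concentration-response data.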

[8] = Cellular Toxicity (caspase-3) HepG2 (AID 654); details: HepG2 caspase-3 activation, luminescence, 0% = DMSO only, 100% = tamoxifen; series mostly up to 92.2 µM;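 note: cells exposed to compound for 16 hours before reading; 0% = DMSO alone and 100% = caspase signal from 100 µM tamoxifen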
Outline: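 HepG2 cells (1500/well) were treated 16 h at 37 °C in complete medium, then caspase 3/7 activity was read by Caspase-Glo luminescence. Data were normalized to DMSO and 100 uM tamoxifen; AC50 came from Hill-equation fits of qHTS concentration-response.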

[9] = Cellular Toxicity (caspase-3) HUV-EC-C (AID 656); details: HUV-EC-C cells, caspase-3 activation (apoptosis), vehicle = 0, 100 µM tamoxifen = 100%; series mostly up to 92.2 µM
Outline: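 HUV-EC-C cells (1000/well) in complete medium, compound-treated 16 h at 37 °C; caspase-3/7 activity read by Caspase-Glo 3/7 luminescence. Normalized to DMSO (basal) and 100 uM tamoxifen (100%); AC50 from Hill-equation concentration-response fits.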

[10] = Cellular Toxicity (caspase-3) BJ (AID 658); details: BJ fibroblasts, luminescence, normalized: DMSO 0%, staurosporine 100%; series mostly up to 91.7 µM
Outline: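 Luminescent aminoluciferin-substrate cleavage reports caspase 3/7 activity in normal human BJ fibroblasts after 16 hr compound exposure at 37 °C. Normalized to DMSO (basal) and 10 uM staurosporine (100%); AC50 from Hill fit of concentration-response.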

[11] = Cellular Toxicity (caspase-3) Mesangial (AID 660); details: mesangial cells, normalized: DMSO 0%, 100 µM tamoxifen 100%; series mostly up to 91.7 µM;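 note: cells exposed to compound for 16 h before the caspase read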
Outline: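 Human renal glomerular mesangial cells, 1000/well, 5 h at 37 C before 16 h compound treatment. Caspase-Glo 3/7 luminescence after 20 min; normalized to DMSO and 100 uM tamoxifen, AC50 from Hill fit.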

[12] = Cellular Toxicity (caspase-3) SK-N-SH (AID 661); details: SK-N-SH caspase-3 activation, qHTS; series mostly up to 91.7 µM
Outline: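 Human SK-N-SH neuroblastoma cells, 1500/well, were exposed to compounds for 16 hours at 37 °C. Caspase-Glo 3/7 luminescence was normalized to DMSO (basal) and 10 uM staurosporine (100%), and AC50 came from a Hill fit.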

[13] = Cellular Toxicity (caspase-3) H-4-II-E (AID 663); details: H-4-II-E rat hepatoma; Potency: caspase-3 activation; series mostly up to 92.2 µM;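 note: cells exposed to compound for 16 hr before readout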
Outline: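 Luminescence from caspase-cleaved aminoluciferin substrate, read 20 min after reagent addition, reports caspase 3/7 activation in rat H-4-II-E cells after 16 hr compound exposure. Normalized to DMSO (basal) and 100 uM tamoxifen (100%); AC50 from Hill fits.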

[14] = Cellular Toxicity (caspase-3) N2a (AID 665); details: N2a cells, luminescence, normalized: DMSO 0%, 10 µM staurosporine 100%; series mostly up to 92.2 µM;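 note: compound exposure lasted 16 h at 37 °C before readout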
Outline: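 Mouse N2a neuroblastoma cells, 1500 per well, treated 16 h at 37 °C in complete medium; caspase-3/7 activity by Caspase-Glo luminescence after 1 h. Normalized to DMSO and 10 uM staurosporine; AC50 from Hill fits.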

[15] = Cell Viability - LYMP1-002 - Assay at 16 hr (AID 948); details: LYMP1-002 lymphoblastoid cell viability; series mostly up to 92.2 µM;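 note: 0% = DMSO alone and full effect = 92 µM tetraoctylammonium bromide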
Outline: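 LYMP1-002 human lymphoblastoid cells, 2500/well, were treated with compounds for 16 hr at 37 C in complete medium. Viability was read as intracellular ATP by CellTiter-Glo luminescence, and AC50 was derived from a Hill fit to concentration-response data.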

[16] = MultiTox-Fluor Cytotoxicity Assay - LYMP1-003 - Dead Cells (AID 961); details: LYMP1-003 lymphoblastoid cells, dead-cell protease fluorescence; series mostly up to 92.2 µM; note: nearly all actives have a fitted effect of over 70% in size
Outline: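 LYMP1-003 lymphoblastoid, 2500 cells/well, 5 hr settle then 16 hr cpd at 37 C; MultiTox-Fluor reagent 60 min RT; Ex/Em 485/520 dead-cell signal; norm. DMSO = 0%, 15 uM tetraoctylammonium bromide = 100%; Hill AC50.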

[17] = Cell Viability - LYMP2-023 (AID 975); details: LYMP2-023 lymphoblastoid cell viability; series mostly up to 92.2 µM;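 note: cellular ATP measured by luciferase luminescence as viability proxy; cells exposed to compound for 24 hours at 37 °C; plate controls were DMSO only for no effect and 92 µM tetraoctylammonium bromide control for full effect; nearly all actives have a fitted effect of over 55% in size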
Outline: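 LYMP2-023 human lymphoblastoid cells, 2500/well, preincubated 5 hr at 37 C, then compound-treated 24 hr at 37 C in complete medium. CellTiter-Glo luminescence (ATP) after 30 min at room temperature; AC50 from Hill-equation fits; tetraoctylammonium bromide positive control.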

[18] = Cell Viability - LYMP2-008 (AID 980); details: LYMP2-008 lymphoblastoid cell viability, qHTS; series mostly up to 92.2 µM;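 note: cells exposed to compound for 24 h at 37 °C; % is set by controls: 0 for no effect and ±100 for the full control effect; nearly all actives have a fitted effect of over 60% in size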
Outline: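 LYMP2-008 lymphoblastoid cells (2500/well) plated 5 h, then treated 24 h at 37 C in complete medium. Viability read as intracellular ATP by CellTiter-Glo luminescence after 30 min at room temperature; AC50 from Hill fits.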

[19] = qHTS Assay for Identification of Small Molecule Inducers of Hypoxia Response (AID 2120; active = well fitted curve in the direction sought with a large enough effect in the signal ratio, with a control signal flat, not every such curve was filed as active; the % refers to the signal ratio; note: 0% is about no effect); details: hypoxia response reporter cells, beta-lactamase ratio readout; series mostly up to 104 µM
Outline: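 HRE-bla ME-180 cells in Opti-MEM with 0.5% dialyzed FBS, pre-plated 4-5 h, then compound titration for 17 h at 37 degrees Celsius. CCF4 loaded 2.5 h at room temperature; 460/530 nm ratio gave %Activity and AC50 for induction.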

[20] = qHTS assay for cell viability of HEK293 cells (AID 743288); details: ATP luminescence (CellTiter-Glo), 18 h, active compounds read low; note: % is set by controls: 0 for no effect and ±100 for the full control effect; nearly all actives have a fitted effect of over 50% in size
Outline: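 Parental HEK293 cells, 2,000 per well, preincubated at least 5 h at 37 C, then exposed to compounds in DMSO for 18 h at 37 C. Viability by CellTiter-Glo ATP luminescence after 30 min at room temperature.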

N#CCCCCC#N
inactive: Potency [1] > 92 µM | Potency [2] > 92 µM | Potency [3] > 92 µM | Potency [4] > 92 µM | Potency [5] > 92 µM | Potency [6] > 92 µM | Potency [7] | outcome [8] | outcome [9] | outcome [10] | outcome [11] | Potency [12] | Potency [13] | outcome [14] | outcome [15] | Potency [16] | Potency [17] | Potency [18] | Potency [19] | max response [20] -18.9%

COc1cc(-c2ccc(N)c(OC)c2)ccc1N
inactive: Potency [1] > 92 µM | Potency [2] > 92 µM | Potency [3] > 92 µM | Potency [4] > 92 µM | Potency [5] > 92 µM | Potency [6] > 92 µM | Potency [7] | outcome [8] | outcome [9] | outcome [10] | outcome [11] | Potency [12] | Potency [13] | outcome [14] | outcome [15] | Potency [16] | Potency [17] | Potency [18] | Potency [19] | max response [20] 15.2% and -15% and -5%

N#C/C(N)=C(/N)C#N
inactive: Potency [1] > 92 µM | Potency [2] > 92 µM | Potency [3] > 92 µM | Potency [4] > 92 µM | Potency [5] > 92 µM | Potency [6] > 92 µM | Potency [7] | outcome [8] | outcome [9] | outcome [10] | outcome [11] | Potency [12] | Potency [13] | outcome [14] | outcome [15] | Potency [16] | Potency [17] | Potency [18] | Potency [19] | max response [20] -0.0232%

ClCc1ccccn1
inactive: Potency [1] > 92 µM | Potency [2] > 92 µM | Potency [3] > 92 µM | Potency [4] > 92 µM | Potency [5] > 92 µM | Potency [6] > 92 µM | Potency [7] | outcome [8] | outcome [9] | outcome [10] | outcome [11] | Potency [12] | Potency [13] | outcome [14] | outcome [15] | Potency [16] | Potency [17] | Potency [18] | Potency [19] | max response [20] 1.66% and -12.2%

Cc1cc(Cl)ccc1O
inactive: Potency [1] > 92 µM | Potency [2] > 92 µM | Potency [3] > 92 µM | Potency [4] > 92 µM | Potency [5] > 92 µM | Potency [6] > 92 µM | Potency [7] | outcome [8] | outcome [9] | outcome [10] | outcome [11] | Potency [12] | Potency [13] | outcome [14] | outcome [15] | Potency [16] | Potency [17] | Potency [18] | Potency [19] | max response [20] -5.93%

COc1c(C(C)(C)C)cc([N+](=O)[O-])c(C)c1[N+](=O)[O-]
inactive: Potency [1] > 92 µM | Potency [2] > 92 µM | Potency [3] > 92 µM | Potency [4] > 92 µM | Potency [5] > 92 µM | Potency [6] > 92 µM | Potency [7] | outcome [8] | outcome [9] | outcome [10] | outcome [11] | Potency [12] | Potency [13] | outcome [14] | outcome [15] | Potency [16] | Potency [17] | Potency [18] | Potency [19] | max response [20] -7.25%

Cc1cc(-c2cc(C)c(N)c(C)c2)cc(C)c1N
inactive: Potency [1] > 92 µM | Potency [2] > 92 µM | Potency [3] > 92 µM | Potency [4] > 92 µM | Potency [5] > 92 µM | Potency [6] > 92 µM | Potency [7] | outcome [8] | outcome [9] | outcome [10] | outcome [11] | Potency [12] | Potency [13] | outcome [14] | outcome [15] | Potency [16] | Potency [17] | Potency [18] | Potency [19] | max response [20] 7.5%
